CRE Fsk mod – CRE-bla signaling modulation under forskolin stimulation. CHO CRE-bla reporter (cAMP response element driving beta-lactamase), forskolin EC10, beta-lactamase ratio. Potency, µM (titrated, usually from 38.2 µM), inactives show top-dose activity change, negative = inhibition, most hits filed as activators. hit rate 2.5% among 71,000. AID 662; active means well fitted activation curve with a large enough effect in the signal ratio, with a control signal flat, not every such curve was filed as active; inconclusive means small, poorly fitted or top-dose-only effect, or effect the other way, or a change in a side signal; the % refers to the signal ratio; further: potency means the concentration at half of the fitted maximal effect; % of control where 0% means no effect
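Reporter-gene assay: CHO cells with beta-lactamase behind cAMP responsive elements, co-treated with compound and EC10 NKH 477 for 3 hours at 37 degrees Celsius. Activity came from the 460/530 nm CCF4 emission ratio.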
AID923 – qHTS Assay for Allosteric/Competitive Inhibitors of Caspase-1: Spectroscopic Profiling in AFC Spectral Region | compound fluorescence, AFC spectral region (405/520 nm) | Potency, µM (doses to about 57.5 µM), for the others: at the top dose fluorescence increase, most hits filed as activators | hit rate 1.1% among 75,000 | AID 923, 2007; further: potency means the concentration at half of the fitted maximal effect; 0% is about no effect
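Titrations up to 57 uM read every 20 sec for 3 min (405/520 nm) with 50 nM caspase 1 and 5 uM Ac-WEHD-AFC, pH 7.5 HEPES buffer. Fluorescence-vs-time intercept gave baseline, scaled against on-plate AFC standard.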
4MU fluor – compound fluoresces in the 4-MU spectral region. max dye-equivalent concentration, M. compound autofluorescence, 340/450 nm, 4-MU equivalents; hits give high values. hit rate 11% among 59,000; in the data active means max dye-equivalent concentration above about 10 nM; inconclusive means mostly about 1.1 nM to 9.6 nM
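Compounds in 100 mM Tris, pH 8.0, sat 15 min at room temperature before fluorescence was read at 340 nm excitation/450 nm emission; a per-plate six-point 4-MU standard curve converted signals to dye-equivalent concentration at each compound concentration.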
A350 autofl – compound fluoresces in the Alexa 350 spectral region; hit rate 11% among 59,000; Compound autofluorescence, 340/450 nm, Alexa 350 dye-equivalents; hits give high values; max dye-equivalent concentration, M; in the data active means max dye-equivalent concentration above about 10 nM; inconclusive means mostly about 1.1 nM to 9.6 nM
HADH2 inh – inhibitors of human HADH2 dehydrogenase | hit rate 3.4% among 73,000 | recombinant HADH2, NADH fluorescence, beta-hydroxybutyryl-CoA | AID 886 | Q99714 | Potency, µM (series often up to 57.1 µM), for inactives: at the highest dose activity change, negative = inhibition, usual class: inhibitors; further: potency means the concentration at half of the fitted maximal effect; on the % scale 0 is the no-effect control and ±100 the full control effect; nearly all actives have a fitted effect of over 60% in size
Target sequence (Q99714 whole entry, looked up, one chain of several): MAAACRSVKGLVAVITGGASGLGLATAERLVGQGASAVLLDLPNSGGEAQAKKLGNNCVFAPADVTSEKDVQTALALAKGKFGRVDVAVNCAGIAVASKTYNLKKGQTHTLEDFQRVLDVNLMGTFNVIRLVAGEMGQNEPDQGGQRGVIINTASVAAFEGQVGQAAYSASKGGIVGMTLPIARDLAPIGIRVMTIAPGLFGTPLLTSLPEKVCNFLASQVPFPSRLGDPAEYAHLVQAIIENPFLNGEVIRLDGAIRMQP
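Buffer 100 mM Tris-HCl pH 9.0/0.01% Tween-20; HADH2 20 nM; NAD+ 1 mM; beta-hydroxybutyryl-CoA 90 uM (all final). 15 min cpd preincubation, RT.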
HSD17B inhib – blocks hydroxysteroid 17-beta dehydrogenase activity; Q99714; recombinant HSD17B10, NADH fluorescence kinetic; Potency, µM (doses to about 57.1 µM), without a hit: at the highest dose activity change, negative = inhibition, usual class: inhibitors; hit rate 7.6% among 75,000;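 further: the protocol describes HADH2 (HSD17B10) and not the HSD17B4 of the title; potency means the concentration at half of the fitted maximal effect; on the % scale 0 is the no-effect control and ±100 the full control effect; nearly all actives have a fitted effect of over 70% in size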
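His-tagged E. coli-expressed HADH2 at 20 nM in 100 mM Tris-HCl pH 9.0 with 0.01 % Tween-20, preincubated 15 min with compound at room temperature. Reaction with 1 mM NAD+ and 90 uM beta-hydroxybutyryl coenzyme A; NADH fluorescence (360/450 nm) read kinetically over 4 min, last minus first point.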
Starred values were filed as active, the others as inactive. In the library only some 14% were active in any assay of this set; here they are far more common. Unless noted, the call rests on the fitted dose curve; in most records, active means well fitted curve in the direction sought with a large enough effect; inconclusive means small, poorly fitted or top-dose-only effect, or another doubt; inactive means no such curve, though single readings can be large; an effect the other way counts as inactive or inconclusive.

For CN(CC(=O)N1CCc2ccccc21)S(=O)(=O)c1ccc(Cl)cc1 the results were CRE Fsk mod -23.3%, AID923 -1.6%, 4MU fluor inactive, A350 autofl inactive, HADH2 inh 10.6% and HSD17B inhib 3.6%.
Screening CC(=O)O[C@H]1CSC[C@H]1NC(=O)c1ccccc1 returned CRE Fsk mod 1.2%, AID923 1.2%, 4MU fluor inactive, A350 autofl inconclusive, HADH2 inh 3.0% and HSD17B inhib 3.2%.
For CCOC(=O)N1CCC(NCCNC(=O)c2ccc(Cl)cc2)CC1 the results were CRE Fsk mod -2.2%, AID923 1.3%, 4MU fluor inactive, A350 autofl inactive, HADH2 inh -4.0% and HSD17B inhib -2.6%.
Cc1ccccc1OCc1nc(-c2ccc(NC(=O)c3ccco3)cc2)no1 was read as CRE Fsk mod 5.3%, AID923 -0.5%, 4MU fluor inactive, A350 autofl inactive, HADH2 inh inconclusive and HSD17B inhib 31.6µM*.
`COc1ccc2[nH]c(=S)[nH]c2c1` gave CRE Fsk mod -4.0%, AID923 0.3%, 4MU fluor inactive, A350 autofl inactive, HADH2 inh inconclusive and HSD17B inhib -2.1%.
CCOc1cccc(C(=O)c2ccc(O)c(O)c2O)c1 was read as AID923 -1.4% and HSD17B inhib 15.8µM*.
Screening CCOC(=O)COn1c(=O)c[n+]([O-])c2ccccc21 returned CRE Fsk mod 3.0%, AID923 4.3%, 4MU fluor 3.45e-08M*, A350 autofl 3.31e-08M*, HADH2 inh inconclusive and HSD17B inhib 1.9%.
Screening Cn1c(=O)c2c(nc(CN3CCC(C(N)=O)CC3)n2Cc2ccccc2Cl)n(C)c1=O returned CRE Fsk mod 7.1%, AID923 2.0%, 4MU fluor inactive, A350 autofl inactive, HADH2 inh 4.8% and HSD17B inhib -6.5%.
For Nc1nc(Cn2nnc(-c3ccccc3F)n2)nc(N2CCOCC2)n1 the results were CRE Fsk mod 24.9%, AID923 1.2%, 4MU fluor inactive, A350 autofl inactive, HADH2 inh 8.6% and HSD17B inhib -3.4%.
For N#Cc1cnc(SCC(=O)c2ccccc2)nc1N the results were CRE Fsk mod inconclusive, AID923 -1.8%, 4MU fluor 1.68e-08M*, A350 autofl 1.94e-08M*, HADH2 inh inconclusive and HSD17B inhib inconclusive.
CN1C(=O)N(C)C2CC1N(C)C(=O)N2C was read as CRE Fsk mod -6.9%, AID923 1.1%, 4MU fluor 1.4e-08M*, A350 autofl 1.24e-08M*, HADH2 inh -1.5% and HSD17B inhib -18.3%.
For Nc1nnc(SCC(=O)NC2CCCCC2)n1-c1ccccc1 the results were CRE Fsk mod -0.3%, AID923 2.1%, 4MU fluor inactive, A350 autofl inactive, HADH2 inh 11.2% and HSD17B inhib 13.0%.
Cc1nc(NCc2ccccc2)c2nc(-c3ccccc3)n(CC3CCN(C)CC3)c2n1 was read as CRE Fsk mod -3.8%, AID923 -0.6%, HADH2 inh 9.3% and HSD17B inhib 20µM*.
CC(C)C(=O)N(Cc1cc2ccccc2[nH]c1=O)C(C)C was read as CRE Fsk mod 0.8%, AID923 0.5%, 4MU fluor inactive, A350 autofl inactive, HADH2 inh -17.9% and HSD17B inhib 3.9%.
Screening N#C/C(=C\c1ccc(O)c(O)c1)S(=O)(=O)c1ccccc1 returned CRE Fsk mod -0.9%, AID923 0.1%, 4MU fluor inactive, A350 autofl inactive, HADH2 inh inconclusive and HSD17B inhib 25.1µM*.
O=C(c1cc2ccccc2o1)N1CCN(c2ccccc2Cl)CC1 was read as CRE Fsk mod 4.7%, AID923 -0.1%, 4MU fluor inconclusive, A350 autofl 1.01e-08M*, HADH2 inh -2.9% and HSD17B inhib 1.1%.

Assay outcomes: PubChem, National Center for Advancing Translational Sciences (NCATS)
